Structures can show the parent of a compound that is named as a salt.

The test system of this assay is A549. Put plainly: Euclidean distance of Cell Painting phenotypic profile (signed KS, 77 features) to DMSO centroid (dimensionless distance); 5 or 10 uM (library dependent); higher = stronger phenotypic change vs DMSO (phenoactivity). Particulars: 48 h. The essentials:
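Library compounds were applied at 10 or 5 uM, depending on the library, with 0.1% DMSO final, for 48 h to five cancer lines and a healthy fibroblast line. After staining, cells were imaged confocally at 20X across 9 fields per well, and Harmony extracted 77 features, each scored as a signed Kolmogorov-Smirnov statistic against vehicle wells on the same plate. Phenoactivity is the Euclidean distance between each profile and the median vehicle profile, with profiles first plate-position corrected, correlation-weighted and averaged over replicates at the top dose.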
Consider `Cn1cnc2c1c(=O)[nH]c(=O)n2C` [Theobromine], for which the Euclidean distance turned out to be 0.658.

`Nc1nc(OCc2cc(Br)cs2)c2[nH]cnc2n1` [Lomeguatrib] yielded an Euclidean distance of 1.13.

Consider `Cc1nnc(SCC2=C(C(=O)O)N3C(=O)[C@@H](NC(=O)Cn4cnnn4)[C@H]3SC2)s1` [Cefazolin Sodium], for which the Euclidean distance amounted to 0.587.

`c1ccc2[nH]c(-c3cscn3)nc2c1` [Thiabendazole] registered an Euclidean distance of 0.753.

`CCC(Cc1c(I)cc(I)c(N)c1I)C(=O)O` (stereo not given) [Iopanoic acid] had an Euclidean distance of 0.937.

`CCOC(=O)[C@H](CCc1ccccc1)N[C@H]1CS[C@H](c2cccs2)CN(CC(=O)O)C1=O` [Temocapril HCl] showed an Euclidean distance of 0.454.

Regarding `C[C@]12CC[C@@H]3c4ccc(O)cc4C[C@@H](CCCCCCCCC[S+]([O-])CCCC(F)(F)C(F)(F)F)[C@H]3[C@@H]1CC[C@@H]2O` (stereo not given in full) [Fulvestrant], the Euclidean distance came out at 1.67.

`N#CC[C@H](C1CCCC1)n1cc(-c2ncnc3[nH]ccc23)cn1` [Ruxolitinib Phosphate] gave an Euclidean distance of 1.67.

Take `C[S+](CC[C@H](N)C(=O)[O-])C[C@H]1O[C@@H](n2cnc3c(N)ncnc32)[C@H](O)[C@@H]1O` (stereo not given in full) [Ademetionine]: the Euclidean distance is 1.02.

The compound `OC[C@@H](O)[C@@H](O)[C@H](O)[C@H](O)CO` [D-Mannitol] returned an Euclidean distance of 0.536.

`COC(=O)c1ccc(O)cc1` [Methyl 4-hydroxybenzoate] yielded an Euclidean distance of 0.453.

For the compound `CCCCC1C(=O)N(c2ccccc2)N(c2ccccc2)C1=O` [Phenylbutazone], the Euclidean distance amounted to 0.759.

For the compound `Cc1nc2n(c(=O)c1CCN1CCC(c3noc4cc(F)ccc34)CC1)CCCC2` [Risperidone], the Euclidean distance came to 0.71.

`CC[C@H](C)C(=O)O[C@H]1C[C@@H](C)C=C2C=C[C@H](C)[C@H](CC[C@@H]3C[C@@H](O)CC(=O)O3)[C@H]21` [Lovastatin]: the Euclidean distance turned out to be 1.61.

Take `COc1ccccc1O` [Guaiacol]: the Euclidean distance is 0.854.

Consider `O=C(O)c1cn(-c2ccc(F)cc2)c2cc(N3CCNCC3)c(F)cc2c1=O` [Sarafloxacin HCl], for which the Euclidean distance was 0.812.

On to `NS(=O)(=O)NCCNc1nonc1/C(=N/O)Nc1ccc(F)c(Br)c1`, for which the Euclidean distance was determined as 1.13.

On to `O=C1C(O)=C([C@H]2CC[C@H](c3ccc(Cl)cc3)CC2)C(=O)c2ccccc21` [Atovaquone], for which the Euclidean distance came to 0.846.

`C=CC(=O)N1C[C@H](Nc2ncnc3[nH]ccc23)CC[C@@H]1C` registered an Euclidean distance of 0.386.

`CC(C)(C)OC(=O)N[C@H]1CCCCC/C=C\[C@@H]2C[C@@]2(C(=O)NS(=O)(=O)C2CC2)NC(=O)[C@@H]2C[C@@H](OC(=O)N3Cc4cccc(F)c4C3)CN2C1=O` [Danoprevir (ITMN-191)] came in with an Euclidean distance of 0.94.

`Cc1cc(-n2c(=O)[nH]c(=O)n(C)c2=O)ccc1Oc1ccc(SC(F)(F)F)cc1` [Toltrazuril] had an Euclidean distance of 0.597.

Consider `CC(COc1ccccc1Cc1ccccc1)N1CCCCC1` (stereo not given) [Benproperine phosphate], for which the Euclidean distance turned out to be 1.63.

In turn, `CCOC(=O)C1=C(COCCN)NC(C)=C(C(=O)OC)[C@@H]1c1ccccc1Cl` [Levamlodipine] came in with an Euclidean distance of 0.702.

For `COc1ccccc1OCC(O)CO` (stereo not given) [Guaifenesin], the Euclidean distance was determined as 0.957.

As to `COCCOC(=O)C1=C(C)NC(C)=C(C(=O)OC(C)C)C1c1cccc([N+](=O)[O-])c1` (stereo not given) [Nimodipine], the Euclidean distance turned out to be 1.37.

Regarding `COC(=O)C1=C(C)NC(C)=C(C(=O)OCCN(C)Cc2ccccc2)C1c1cccc([N+](=O)[O-])c1` (stereo not given) [Nicardipine HCl], the Euclidean distance was 1.28.

`CC#CC(=O)N1CCC[C@H]1c1nc(-c2ccc(C(=O)Nc3ccccn3)cc2)c2c(N)nccn12` [Acalabrutinib (ACP-196)] yielded an Euclidean distance of 0.693.

`COc1cc(Nc2ncc(F)c(Nc3ccc4c(n3)N(COP(=O)(O)O)C(=O)C(C)(C)O4)n2)cc(OC)c1OC` [R788 (Fostamatinib) Disodium] yielded an Euclidean distance of 2.39.

Take `CC(C)(C)c1nc(-c2cccc(NS(=O)(=O)c3c(F)cccc3F)c2F)c(-c2ccnc(N)n2)s1` [Dabrafenib Mesylate]: the Euclidean distance was determined as 1.23.

Compound `COc1ccc2cc([C@H](C)C(=O)O)ccc2c1` [Naproxen] registered an Euclidean distance of 0.78.

Regarding `NCCS` [2-Aminoethanethiol], the Euclidean distance worked out at 0.781.

Regarding `Cn1cc(Nc2nccc(N3C[C@H]4CC[C@@H](C3)N4C(=O)[C@@H]3CC3(F)F)n2)cn1`, the Euclidean distance was 1.31.

In turn, `CCN(CC)CCOC(=O)c1ccc(N)cc1` [Procaine HCl] gave an Euclidean distance of 0.741.

Regarding `O=c1c(O)c(-c2ccc(O)c(O)c2)oc2cc(O)ccc12` [Fisetin], the Euclidean distance stood at 0.833.

With `CC(C)NCC(O)COc1ccc(CC(N)=O)cc1` (stereo not given) [Atenolol], the Euclidean distance amounted to 0.613.

Compound `CO[C@@]1(NC(=O)Cc2cccs2)C(=O)N2C(C(=O)O)=C(COC(N)=O)CS[C@@H]21` [Cefoxitin sodium] displayed an Euclidean distance of 0.874.

The compound `CCOC(=O)CCNc1cc(N2CCc3ccccc3CC2)nc(-c2ccccn2)n1` came in with an Euclidean distance of 2.58.

Compound `COC(=O)[C@]12CCC(C)(C)C[C@H]1[C@H]1C(=O)C=C3[C@@]4(C)C=C(C#N)C(=O)C(C)(C)[C@@H]4CC[C@@]3(C)[C@]1(C)CC2` [Bardoxolone Methyl] yielded an Euclidean distance of 5.71.

As for `Nc1cc(F)ccc1NC(=O)c1ccc(CNC(=O)/C=C/c2cccnc2)cc1` [Tucidinostat (Chidamide)], the Euclidean distance came to 2.59.

In turn, `Clc1ccc2c(c1)CCc1cccnc1C2=C1CCNCC1` [Desloratadine] had an Euclidean distance of 0.811.

The record behind these values is the supplement of paper PMC10127200.
